Experimental findings from PubChem BioAssay AID371 (SRMLSC, 2006) are described below.

In all, about 3,300 compounds went through this assay and about 280 (8.5%) were called active. What follows is part of a selection rich in actives, with near analogues and random picks from the rest. Values without a mark were called inactive.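 How the source made its calls: active means mean growth inhibition over the two runs of 50% or more; inactive means mean growth inhibition under 50%.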

This experiment is described as follows: A549 NSCLC cell proliferation inhibitors – ATP luminescence, human non-small cell lung line, primary screen (AID 371).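 Further: compound exposure lasted 72 h before the ATP read; 0% = untreated cell signal and 100% = no luminescence left.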 As to conditions: at 10 µM, hits give high values.
For the molecule `O=C1CC(NCc2ccc3c(c2)OCO3)C(=O)N1Cc1ccc2c(c1)OCO2` (centres undefined), the growth inhibition was 0.14%. On to `CCOc1cc2nc(-c3ccc(OC)c(OC)c3)nc(N3CCOCC3)c2cc1OC`, for which the growth inhibition was 66.5% (active).

As for `CSc1ccc2c(c1)N(CCC1CCCCN1C)c1ccccc1S2` (centres undefined), the growth inhibition is 93.4% (active). Regarding `O=C(COc1ccccc1)Nc1ccc(-c2nnc(-c3ccco3)o2)cc1`, the growth inhibition is -6.02%.

For `N#Cc1nc(COc2ccc(Cl)cc2)oc1N1CCN(Cc2ccccc2)CC1`, the growth inhibition was 21.8%. Consider `Nc1nnc(Cc2ccc(Cl)c(Cl)c2)s1`, for which the growth inhibition was 18.2%.

With `COC(=O)C(NC(=O)c1ccco1)(Nc1ccc(Br)cn1)C(F)(F)F` (centres undefined), the growth inhibition is 22.7%. To `CCOC(=O)C1=C(CSc2nc3c(cc2C#N)CCC3)OC(N)=C(C#N)C1c1ccccc1` (centres undefined) belongs 21%; to `CC1CCc2cc(F)cc3c(O)c(C(=O)Nc4cnccn4)c(=O)n1c23` (centres undefined), 26.4%.

On to `COc1ccc(CNc2oc(COc3ccc(Cl)cc3)nc2C#N)cc1`, for which the growth inhibition is 74.1% (active). Regarding `COCCCNC(=O)c1c(N)n(/N=C/c2cccnc2)c2nc3ccccc3nc12`, the growth inhibition is 4.43%. Then `COc1cccc(-c2nc(N3CCCCC3)c3ccccc3n2)c1O`, with 49.3%. Regarding `COc1cc(-n2c3nc4ccccc4nc3c3c(=O)n(Cc4ccco4)cnc32)cc(OC)c1OC`, the growth inhibition is 4.1%. To `Cc1c(Cl)c(C(F)(F)F)nn1CC(=O)N1CCSCC1` belongs 8.88%; to `N#Cc1nc(-c2cccs2)oc1NCc1ccccc1Cl`, 16.3%. For the molecule `O=C(O)c1cnn2c(C(F)(F)F)cc(-c3ccco3)nc12`, the growth inhibition was -1.5%. To `O=C(O)C1CCCCN1S(=O)(=O)c1cccc2nsnc12` (centres undefined) belongs -0.55%; to `O=C(Nc1ccc(N2CCN(C(=O)c3ccccc3)CC2)c(Cl)c1)c1ccc(Br)o1`, 64.9% (active); to `Cc1cc(C)n(-c2c(F)c(F)c(CN3CCCCC3)c(F)c2F)n1`, 9.57%. To `CCN(CC)CCCN1C(=O)C(O)=C(C(=O)c2ccc(C)o2)C1c1ccc(C)o1` (centres undefined) belongs 5.46%; to `CCOc1ccc(Cc2nc(N)nc(N)n2)cc1`, 2.96%; to `CC[C@]1(O)C[C@@H]2CN(CCc3c([nH]c4ccccc34)[C@@](C(=O)OC)(c3cc4c(cc3OC)N(C)[C@H]3[C@@](O)(C(=O)OC)[C@H](OC(C)=O)[C@]5(CC)C=CCN6CC[C@]43[C@@H]65)C2)C1`, 71.8% (active). Take `CCOC(=O)c1oc2cc(O)cc(C)c2c(=O)c1-c1cscn1`: the growth inhibition is 4.18%. With `CC(C)NCC(O)COc1ccc(CC(N)=O)cc1` (centres undefined), the growth inhibition was -2.65%.

Take `Cc1nnc2n(Cc3ccccc3)c(=O)c3c4c(sc3n12)CN(Cc1ccccc1)CC4`: the growth inhibition is 40.6%. To `CC(C)(C#N)C(C)(C)c1nn[nH]n1` belongs -3.48%; to `Cc1ccc(-n2ncc3c(N4CCN(c5ccccc5)CC4)ncnc32)c(C)c1`, 32.8%; to `CCOc1ccc2c(C)nc(NC3=NC(C)(C)C=C(C)N3)nc2c1`, 72% (active). Turning to `N#CC1=C(SCC(=O)c2ccc(Br)cc2)NC2=C(C(=O)CCC2)C1c1ccco1` (centres undefined), the growth inhibition is 77.8% (active). Then `CC1(C)CNC(=O)c2sc(N3CCOCC3)nc2C1`, with 21.1%; and `CC(=O)Nc1ccc(Oc2ccc3nc(C)[nH]c3c2)cc1`, with 10.6%. `CC(=O)c1cc2c(=O)c3ccccc3oc2nc1C`: the growth inhibition was -5.08%. As to `CC(C)(C)c1cc(-c2ccco2)c(C#N)c(SCC#N)n1`, the growth inhibition is 5.39%. To `Cc1nc2c(=O)n(C)c(=O)[nH]c2n1Cc1ccccc1` belongs 8.92%; to `CCc1nnc(NC(=O)CSc2nc(C)c3c(c2C#N)CCCC3)s1`, 47.6%. In the case of `O=C1C(=O)N(Cc2cccnc2)C(c2ccccn2)/C1=C(/O)c1ccc(F)cc1` (centres undefined), the growth inhibition is 1.96%. To `O=C(Nc1ccc2c(c1)OCO2)c1cncc(Br)c1` belongs 4.86%; to `CCOC(=O)C1CCN(c2nc3ccccc3nc2C(C#N)C(=O)NCCc2ccccc2)CC1` (centres undefined), 30.8%. To `CCN(CC)C(=O)COn1c(SCC(=O)N(CC)CC)nc2ccccc2c1=O` belongs -4.27%; to `CCCCC(=O)O[C@]1(C(=O)CO)CC[C@H]2[C@@H]3CCC4=CC(=O)CC[C@]4(C)[C@H]3[C@@H](O)C[C@@]21C`, 21.6%; to `c1ccc(SCc2nc3ccccc3[nH]2)nc1`, 6.85%. As to `CC(C)COC(=O)CCNc1n[nH]c(=O)[nH]c1=O`, the growth inhibition is 2.08%. As for `COc1cccc(C(=O)N2CCN(Cc3ccccn3)CC2)c1OC`, the growth inhibition is -2.78%. To `COc1ccccc1C1/C(=C(/O)c2ccc(C)cc2)C(=O)C(=O)N1CCN1CCOCC1` (centres undefined) belongs 2.55%; to `CC(=O)Nc1cc2c(cc1Br)OCCO2`, -4.42%; to `CCOC(=O)CCCCC(=O)NC(CO)C(=O)NC` (centres undefined), -2.55%. As for `Cc1cccc(-n2ncc3c(NCCN4CCOCC4)ncnc32)c1`, the growth inhibition is 4.3%. Take `Cc1nc(-c2coc3cc(OCC(=O)O)ccc3c2=O)cs1`: the growth inhibition was 13.4%. Then `CC(=O)Oc1cccc2c1C(=O)c1c(OC(C)=O)cc(C(=O)O)cc1C2=O`, with 57.8% (active); and `O=S1CCCSC1c1cccnc1` (centres undefined), with -0.58%. As to `COc1cccc(N2CCN(c3ncnc4c3[nH]c3ccc(F)cc34)CC2C)c1` (centres undefined), the growth inhibition was 93% (active). Consider `Cc1nnc(N2CCCCC2)c2ccccc12`, for which the growth inhibition is 8.14%. In the case of `CCCCC(=O)C1CCN(Cc2ccccc2)CC1`, the growth inhibition is -7.27%. As to `CC(C)C(=O)N1CCN(c2nc(-c3ccccc3)c3c(c2C#N)CCCC3)CC1`, the growth inhibition was 68% (active). On to `CC(C)N1CCc2c(sc(N)c2C#N)C1`, for which the growth inhibition is 17.2%. To `CCSC1=C(C#N)C(c2cccs2)C(C(=O)OC)=C(C)N1` (centres undefined) belongs 30.4%; to `CCOc1ccc(-n2c3nc4ccccc4nc3c3c(=O)n(Cc4ccco4)cnc32)cc1`, 14.6%. To `CCOC(=O)c1c(NC(=O)CCN2CCOCC2)sc2c1CC(C)(C)OC2` belongs 5.84%. For the molecule `CC1(C)Cc2c(C#N)c(N3CCN(C(=O)c4ccco4)CC3)nc(Cc3ccccc3)c2CO1`, the growth inhibition is 72.3% (active).

Take `COc1ccc2c(c1)[nH]c1c(=O)n(CC3CCCO3)cnc12` (centres undefined): the growth inhibition is 8.24%.

With `COc1ccc(Nc2nc(Nc3ccc(OC)cc3)nc(-n3[nH]c(=O)c(C)c3C)n2)cc1`, the growth inhibition was 39.1%.

As for `Cc1cc(C)n(CC2CC(=O)N(c3ccc(F)c(Cl)c3)C2=O)n1` (centres undefined), the growth inhibition is 1.52%. To `COc1ccccc1C(CC(=O)Nc1nccs1)c1ccco1` (centres undefined) belongs 11.7%; to `Clc1ccc(-c2nnc3sc(Cc4cccs4)nn23)c(Cl)c1`, 52.8% (active).

As to `OCCN1CCN(CCCN2c3ccccc3Sc3ccc(Cl)cc32)CC1`, the growth inhibition was 90.6% (active). Take `CC1(C)Cc2c(sc3ncn4nnnc4c23)CO1`: the growth inhibition is 0.79%. With `Cc1ccc(C(=O)C2=C(O)C(=O)N(c3ncccn3)C2c2cccc(Cl)c2)o1` (centres undefined), the growth inhibition was -5.18%.

Take `COc1cccc(-c2nc(NCC3CCCO3)c3ccccc3n2)c1O` (centres undefined): the growth inhibition was 83.8% (active). Turning to `COc1cccc(C2=CC(c3ccccc3)n3nnnc3N2)c1` (centres undefined), the growth inhibition is 72.7% (active). To `CCOC(=O)c1c(CNCCN(CC)CC)n(C)c2cc(Br)c(OC)cc12` belongs 33.7%; to `CCCc1nc(N2CCCC2)c(C#N)c2c1CCCC2`, 20.2%. Then `CCOC(=O)c1[nH]c2cc3c(cc2c1NC(=O)CN1CC(C)CC(C)C1)OCO3` (centres undefined), with 6.05%; and `N#CC1=C(N)NC(SCc2ccc(F)cc2)=C(C#N)C12CCCCC2`, with 84.3% (active); and `CN(C)CCC=C1c2ccccc2CCc2ccccc21`, with 26.6%.

Take `CCCC(C)n1[nH]c(=O)cc1N` (centres undefined): the growth inhibition is -3.66%.

In the case of `COc1ccc(/C(O)=C2\C(=O)C(=O)N(c3cc(C)on3)C2c2ccccc2OC)cc1` (centres undefined), the growth inhibition was -10.7%.

Turning to `CCCCOc1ccc(C(=O)NCC(=O)NCC(=O)OCC)cc1`, the growth inhibition was 40.7%.

Turning to `CCOCCSc1nc2c(c(=O)[nH]c(=O)n2C)n1CCCc1ccccc1`, the growth inhibition is 20.2%. For the molecule `CCOc1ccc(C2=Nn3c(nnc3-c3ccccn3)SC2)cc1`, the growth inhibition is 42.3%. Turning to `CCCCc1oc2ccccc2c1C(=O)c1cc(I)c(OCCN(CC)CC)c(I)c1`, the growth inhibition is 83.4% (active). Then `COC(=O)c1cc(Br)c(=O)n(Cc2ccc3c(c2)OCO3)c1`, with 9.14%; and `CCN(CC)CCNC(=O)c1ccccc1N`, with 2.63%; and `CCN1CCCC1Cn1cnc2c([nH]c3ccc(C)cc32)c1=O` (centres undefined), with 6.64%. To `C=CCN(CC=C)c1nc2ccccc2nc1C(C#N)C(=O)OC(C)C` (centres undefined) belongs 23.2%; to `CCOC(=O)c1[nH]c2ccc(OC)cc2c1NC(=O)CN1CCN(c2ccccn2)CC1`, 0.14%. Then `c1ccc(CN2CCN(c3ncnc4c3[nH]c3ccccc34)CC2)cc1`, with 63% (active); and `CCOC(=O)C1=C(C)N=C2SC(C)C(=O)N2C1c1cccc(F)c1` (centres undefined), with -4.33%; and `COc1ccc(C(=O)N2CCCC(c3ccccc3)C2)cc1` (centres undefined), with 19%.

In the case of `CCC(=O)Nc1nc2ccccc2n1CCN(C)C`, the growth inhibition is 4.62%. As for `CCOC(=O)c1ccc(N2C(=O)CC(Sc3nnc(C)s3)C2=O)cc1` (centres undefined), the growth inhibition is -4.68%.

Turning to `CCOC(=O)C1=C(C)NC(=O)C1CC(=O)Nc1ccccc1` (centres undefined), the growth inhibition is -0.76%. As to `O=S(=O)(c1ccccc1)N1CCC(N2CCCCCC2)CC1`, the growth inhibition is 11.3%. With `COc1ccc(Nc2cc(C)nc3ccccc23)cc1`, the growth inhibition is 31.3%. Consider `CCN(CC)CCCN1C(=O)C(=O)/C(=C(/O)c2ccc(Cl)cc2)C1c1ccccn1` (centres undefined), for which the growth inhibition was -16.8%. For `CCCCN(CCCC)c1nc2ccccc2nc1C(C#N)C(=O)NCCCOC` (centres undefined), the growth inhibition was 9.29%. In the case of `COc1cccc(C2=CC(c3ccc(N(C)C)cc3)n3nnnc3N2)c1` (centres undefined), the growth inhibition is 58.6% (active). Then `Cc1cc(C)n2c3c(c(C#N)c2n1)CC(C)(C)OC3`, with 5.01%. To `O=C(O)c1ccc(COc2c(F)c(F)c(F)c(F)c2F)o1` belongs 3.65%. For the molecule `CC1(C)CC(=O)C=C(N=CC2=C(O)CC(C)(C)CC2=O)C1`, the growth inhibition was 1.19%.
